Source: PubChem (National Center for Advancing Translational Sciences (NCATS))
KDM5B inhibitor: KDM5B demethylase inhibition | Q9UGL1 | KDM5B demethylase, FDH-coupled NADH fluorescence (FDH is formaldehyde dehydrogenase) | Potency, µM (titrated, usually from 57.7 µM), actives largely listed as inhibitors | 220,000 compounds, 2.6% hits | AID 1347165; active = well fitted inhibition curve with a large enough effect; also: 0% is about no effect; nearly all actives have a fitted effect of over 70% in size
Target sequence (Q9UGL1 whole entry, looked up): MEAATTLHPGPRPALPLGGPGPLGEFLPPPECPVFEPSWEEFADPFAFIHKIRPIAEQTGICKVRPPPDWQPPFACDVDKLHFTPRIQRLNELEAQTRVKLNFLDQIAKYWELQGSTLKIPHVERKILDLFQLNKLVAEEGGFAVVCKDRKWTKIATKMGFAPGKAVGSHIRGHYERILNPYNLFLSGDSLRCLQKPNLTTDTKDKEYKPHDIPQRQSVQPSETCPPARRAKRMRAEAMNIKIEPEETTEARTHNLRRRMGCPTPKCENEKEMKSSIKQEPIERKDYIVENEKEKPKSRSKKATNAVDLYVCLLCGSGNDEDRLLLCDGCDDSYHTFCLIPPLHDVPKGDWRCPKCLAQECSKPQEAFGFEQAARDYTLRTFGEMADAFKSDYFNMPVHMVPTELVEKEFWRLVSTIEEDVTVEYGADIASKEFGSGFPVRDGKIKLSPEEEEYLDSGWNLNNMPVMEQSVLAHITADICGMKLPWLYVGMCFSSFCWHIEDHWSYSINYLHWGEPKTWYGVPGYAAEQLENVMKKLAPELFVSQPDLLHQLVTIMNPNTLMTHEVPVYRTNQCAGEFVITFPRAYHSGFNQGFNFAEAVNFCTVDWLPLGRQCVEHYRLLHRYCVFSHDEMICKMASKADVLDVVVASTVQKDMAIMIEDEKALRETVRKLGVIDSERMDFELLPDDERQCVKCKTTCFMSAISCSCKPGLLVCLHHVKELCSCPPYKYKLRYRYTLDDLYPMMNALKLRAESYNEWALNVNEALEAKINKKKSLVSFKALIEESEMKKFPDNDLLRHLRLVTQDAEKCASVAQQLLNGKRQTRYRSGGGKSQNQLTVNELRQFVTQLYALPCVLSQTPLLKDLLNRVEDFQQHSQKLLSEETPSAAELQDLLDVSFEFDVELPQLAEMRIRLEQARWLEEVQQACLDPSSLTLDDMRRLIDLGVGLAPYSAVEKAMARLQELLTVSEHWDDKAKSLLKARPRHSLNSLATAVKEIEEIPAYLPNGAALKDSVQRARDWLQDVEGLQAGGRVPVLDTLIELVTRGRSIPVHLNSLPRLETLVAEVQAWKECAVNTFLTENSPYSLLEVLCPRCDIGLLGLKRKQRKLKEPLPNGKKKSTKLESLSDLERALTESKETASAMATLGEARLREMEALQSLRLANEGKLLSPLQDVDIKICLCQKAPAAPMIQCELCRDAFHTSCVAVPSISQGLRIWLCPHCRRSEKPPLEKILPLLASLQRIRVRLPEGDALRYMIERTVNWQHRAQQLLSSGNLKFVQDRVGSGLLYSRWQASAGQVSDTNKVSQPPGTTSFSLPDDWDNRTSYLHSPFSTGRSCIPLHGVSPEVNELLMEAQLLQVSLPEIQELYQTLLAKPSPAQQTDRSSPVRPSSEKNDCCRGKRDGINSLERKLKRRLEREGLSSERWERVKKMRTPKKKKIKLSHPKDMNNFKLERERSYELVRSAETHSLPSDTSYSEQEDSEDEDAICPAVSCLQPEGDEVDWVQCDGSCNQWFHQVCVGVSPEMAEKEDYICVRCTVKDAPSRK
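Coupled FDH/NAD⁺ fluorescence readout. KDM5BΔAP 200 nM final; compound titration, 10 min RT preincubation; substrate mix 12.5 µM H3K4me3, 25 µM 2-OG, 50 µM Fe(II), 100 µM ascorbate, 0.25 mM NAD⁺, 0.25 U/mL FDH; ΔRFU over 30 min.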
Numbers without * were called inactive; ! = not confirmed by another sample. The sample as a whole holds a higher share of hits than the screen did. Potency is read from the fitted curve at half-maximal effect.

What do the screens show for `CCN(c1ccc(Cl)cc1)S(=O)(=O)c1nnc(NC(=O)C(C)C)s1`?
KDM5B inhibitor: inactive

Results for COCCNc1cc(-c2ccc(F)cc2)nc2c(C)noc12 ?
KDM5B inhibitor: inactive

Results for COC[C@@H]1CN(S(=O)(=O)c2cccc(C)c2)C[C@H]1c1ccncc1 ?
KDM5B inhibitor: inactive

What do the screens show for `CCn1cnc2c1c(=O)n(CC(=O)OCCOc1ccccc1)c(=O)n2Cc1ccccc1`?
KDM5B inhibitor: inactive

What do the screens show for `CC(C)C1=NOC2(CCCN(CC3CCCC3)C2)C1` (centres undefined)?
KDM5B inhibitor: inactive

What do the screens show for `COc1cccc(CN2Cc3nc(-c4cc5ccccc5o4)ccc3OCC2=O)c1`?
KDM5B inhibitor: 50µM*

Results for NCc1cccc(-c2cc(C(F)(F)F)ccc2Cl)c1 ?
KDM5B inhibitor: 89µM*

How did O=C(NC1(C(F)(F)F)C(=O)Nc2c1c(=O)[nH]c(=O)n2Cc1ccco1)c1cccnc1 (centres undefined) do in these assays?
KDM5B inhibitor: inactive

Results for C1=C(c2nc(-c3ccc(N4CCOCC4)cc3)cc3c2ccn3Cc2cccnc2)CCOC1 ?
KDM5B inhibitor: 28µM*

How did O=C([C@@H]1C[C@H](Oc2ccccc2)CN1S(=O)(=O)c1cccs1)N1CCOCC1 do in these assays?
KDM5B inhibitor: inactive

Results for CNC(=O)[C@@H](Cc1ccccc1)N1CCC[C@H]1C(=O)NCCOC ?
KDM5B inhibitor: inactive

How did CC(=O)Nc1ccc(OCC(=O)NCc2ccc(N3CCOCC3)cc2)nc1 do in these assays?
KDM5B inhibitor: inactive

What do the screens show for `CN(c1ccccc1)c1nc(N)c([N+](=O)[O-])c(NC2CCCCC2)n1`?
KDM5B inhibitor: inactive

How did O=C(NCCc1ccccc1)c1cnc2n[nH]c(-c3ccccc3)c2n1 do in these assays?
KDM5B inhibitor: inactive

What do the screens show for `Cc1cccc(CCNC(=O)c2noc(-c3ccc4c(c3)OCO4)n2)c1`?
KDM5B inhibitor: 32µM*

What do the screens show for `O=C(NCC1Cn2cccc2C(=O)N1Cc1ccccc1)c1ccncc1` (centres undefined)?
KDM5B inhibitor: inactive

How did O=C(NC1CCCN(c2cc(-c3ccccc3)[nH]n2)C1)c1ccc(Br)cc1 (centres undefined) do in these assays?
KDM5B inhibitor: inactive

What do the screens show for `O=C(Nc1onc2c1CCCC2)c1ccccc1Cl`?
KDM5B inhibitor: inactive

What do the screens show for `CCCCC(=O)NCCCCNC(=O)CCCC`?
KDM5B inhibitor: inactive

Results for CC(c1nnc(-c2cccc(Cl)c2)o1)N1CCN(c2cnn(-c3ccccc3)c(=O)c2Cl)CC1 (centres undefined) ?
KDM5B inhibitor: inactive

How did N#Cc1cccnc1N1CC[C@@H](N2CCC(O)CC2)[C@H](O)C1 do in these assays?
KDM5B inhibitor: 25µM*

How did COc1ccc(NC(=O)[C@@H]2C[C@@H](c3cccc(C(F)(F)F)c3)N(Cc3cnn(C)c3)C2)cc1 do in these assays?
KDM5B inhibitor: inactive

How did CCN(CC)CC(=O)NC(C)(C#N)C1CC1 (centres undefined) do in these assays?
KDM5B inhibitor: inactive

Results for N#Cc1ccc(S(=O)(=O)N2CCCN(c3ccc(C(F)(F)F)cn3)CC2)cc1 ?
KDM5B inhibitor: inactive

How did C[S+](=O)([O-])N1CCCCC1c1nnc2n1CCNC2 (centres undefined) do in these assays?
KDM5B inhibitor: inactive

What do the screens show for `C=CCC(CC=C)(CNC(=O)C(=O)Nc1ccc(Br)cc1)c1ccc(OC)c(OC)c1`?
KDM5B inhibitor: inactive

How did COc1cc(OC)cc(C(=O)Nc2ccccc2C(=O)NCc2cccnc2)c1 do in these assays?
KDM5B inhibitor: inactive

How did CCOC(=O)N1CCC(COc2ccc3c(cnn3CC[S+](C)(=O)[O-])c2)CC1 do in these assays?
KDM5B inhibitor: inactive

Results for CCn1c(=O)c2c(nc3n2CCCN3c2cccc(C)c2)n(C)c1=O ?
KDM5B inhibitor: inactive

How did CC(C)=CCN1CCN(Cc2ccc(N3CCNC3=O)cc2)CC1CCO (centres undefined) do in these assays?
KDM5B inhibitor: inactive

Results for O=C(c1ccsc1)N1CCC2(CC1)CC(N(Cc1ccc(F)cc1)C1CC1)CCO2 (centres undefined) ?
KDM5B inhibitor: inactive

What do the screens show for `O=c1[nH]c(N2CCOCC2)nc2c1CCN(Cc1cccc(Cl)c1)CC2`?
KDM5B inhibitor: inactive

How did O=C1NC2(CCCN(Cc3ccsc3)C2)Oc2ccccc21 (centres undefined) do in these assays?
KDM5B inhibitor: inactive

What do the screens show for `CCC1Oc2ccccc2N(CC(=O)NC2CCCCC2)C1=O` (centres undefined)?
KDM5B inhibitor: inactive

What do the screens show for `O=C(CC1CCN(C(=O)c2ccc(F)cc2)C1)NCc1ccccc1` (centres undefined)?
KDM5B inhibitor: inactive

How did Cc1noc(-c2ccc(OC3CN(C(=O)Nc4ccccc4)C3)cc2)n1 do in these assays?
KDM5B inhibitor: inactive

How did CC(C)c1noc(-c2cccn3c(CNC(=O)c4ccccc4)nnc23)n1 do in these assays?
KDM5B inhibitor: 22µM*

What do the screens show for `COc1cccc(N2C(=O)NC(=NC3CCCCC3)C23CCCN(C(=O)c2ccccc2)C3)c1` (centres undefined)?
KDM5B inhibitor: inactive

What do the screens show for `O=[S+]([O-])(c1ccc(Cl)cc1)c1nnn2c1nc(NC1CC1)c1ccccc12`?
KDM5B inhibitor: inactive

What do the screens show for `COc1cccc(C(=O)Nc2cccc(-c3nnc(-c4ccccc4)o3)c2)c1`?
KDM5B inhibitor: inactive

Results for CC(C)c1nc(C(=O)N2CCc3onc(-c4ccccc4F)c3C2)cs1 ?
KDM5B inhibitor: inactive

What do the screens show for `CCc1cccc(NC(=O)CN(C)S(=O)(=O)c2cccc3cccnc23)c1`?
KDM5B inhibitor: inactive

How did CN1Cc2ccc(Nc3ccccc3)nc2C(C)(C(=O)NCc2ccc3c(c2)OCO3)C1 (centres undefined) do in these assays?
KDM5B inhibitor: 40µM*

What do the screens show for `c1coc(-c2nc3ncccc3[nH]2)c1`?
KDM5B inhibitor: 32µM*!

What do the screens show for `COc1ccc(-c2ccc3nnc(CNC(=O)c4cccn4C)n3n2)cc1`?
KDM5B inhibitor: 28µM*

Results for CC(C)(C)c1ccc(C(=O)NNc2ncccc2-n2cccc2)cc1 ?
KDM5B inhibitor: inactive

Results for c1cncc(-c2ccnc3nc(CCC4CCCC4)nn23)c1 ?
KDM5B inhibitor: inactive

Results for Cc1nn2c(-c3ccccc3)cc(-c3ccccc3)nc2c1-c1ccc(Cl)cc1 ?
KDM5B inhibitor: inactive

What do the screens show for `CCOC(=O)c1noc2nc(C)nc(Nc3ccc(C(C)C)cc3)c12`?
KDM5B inhibitor: inactive

How did CN(CCc1ccccn1)C(=O)c1cccnc1Oc1ccc(Cl)cc1 do in these assays?
KDM5B inhibitor: inactive

What do the screens show for `NCc1ccccc1-c1cc(C(F)(F)F)ccc1Cl`?
KDM5B inhibitor: inactive

Results for Cc1cc(C)n2ncc(C(=O)N3CCC(=O)N(CC4CC4)C(C(C)C)C3)c2n1 (centres undefined) ?
KDM5B inhibitor: 32µM*

How did COc1cc(NC(=O)CCc2c(C)nn(-c3ccc4nncn4n3)c2C)cc(OC)c1OC do in these assays?
KDM5B inhibitor: inactive

Results for CNC(=O)c1cccc(-c2cnc(Nc3cccnc3)c3c2CCO3)c1 ?
KDM5B inhibitor: inactive

Results for O=C(c1cccnc1)N1CCC2(C1)C(=NC1CCCC1)NC(=O)N2c1cccnc1 (centres undefined) ?
KDM5B inhibitor: inactive

What do the screens show for `CN1C(=O)c2cccn2CC1CNC(=O)NC1CCCC1` (centres undefined)?
KDM5B inhibitor: inactive

What do the screens show for `CCN(C(=O)COC(=O)CCCc1nc2ccccc2s1)c1c(N)n(Cc2ccccc2)c(=O)[nH]c1=O`?
KDM5B inhibitor: inactive

What do the screens show for `COc1cc2c(cc1OC)C(COc1ccc3c(C)cc(=O)oc3c1)N(C(=O)C(C)C)CC2` (centres undefined)?
KDM5B inhibitor: inactive

How did Cc1cc(Cn2cc3c4c(cccc42)[C@H](CC(C)C)N[C@H](C(=O)NCCN2CCOCC2)C3)no1 do in these assays?
KDM5B inhibitor: inactive

Results for O=C(N[C@H]1CCN2C(=O)c3ccc(Cl)cc3NC(=O)[C@H]12)c1cccs1 ?
KDM5B inhibitor: inactive

What do the screens show for `Cc1ccccc1CN1CCCN(c2ccc(C(=O)NCCc3nc4ccccc4[nH]3)cc2)C1=O`?
KDM5B inhibitor: inactive
